This note sets out measurements from PubChem BioAssay (EPA / NIEHS).

For test [1], the target named is Androgen receptor (Homo sapiens) (UniProt P10275). Kind of test: ATG_AR_TRANS: Attagene TRANS-FACTORIAL HepG2 Assay for human Androgen Receptor (AR) (AID 2282973; active = hit-call score of the fitted dose curve at least 0.9, where 1 is the maximum). The note with it: HepG2 Attagene TRANS-FACTORIAL AR reporter transcription. The method in brief: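 HepG2 cells transiently transfected with AR-Gal4 chimera and GAL4-UAS reporter units; chemical exposure 24 h. Reporter mRNA quantified by RT-PCR with fluorescent labelling and capillary electrophoresis; gain-of-signal fitted against DMSO.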

Test [2] in a line: Tanguay_ZF_120hpf_MUSC: Oregon State University Tanguay Lab 120 Hour Post-fertilization zebrafish Assay for Muscle Malformation (AID 2284401). The method in brief:
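Dechorionated Tropical 5D wild-type zebrafish embryos exposed statically from 6 to 120 hpf at 28C, one per well, in 0.64% DMSO. Muscle malformation scored present/absent by brightfield microscopy at 120 hpf, fitted against DMSO.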

The target in test [3] is Cytochrome P450 2C18 (Homo sapiens) (UniProt P33260). Kind of test: NVS_ADME_hCYP2C18: NovaScreen (NVS) CYP450-related Enzyme Activity (ADME) Assay for human CYP2C18 (AID 2283103). The method in brief: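 Cell-free recombinant human CYP2C18 with fluorogenic substrate; fluorescence intensity read 0.5 h after dosing. Single-point screen at 10 uM in duplicate, then concentration-response up to 20 uM; loss of signal fitted against acetonitrile baseline.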

Records with an inconclusive call do not appear. Active and inactive are the calls of the source. Rule for the calls, unless noted: active = hit-call score of the fitted dose curve at least 0.9, where 1 is the maximum; inactive = score below 0.9.

Chain of Androgen receptor (Homo sapiens) (P10275 whole entry, looked up, the tested form may be a part): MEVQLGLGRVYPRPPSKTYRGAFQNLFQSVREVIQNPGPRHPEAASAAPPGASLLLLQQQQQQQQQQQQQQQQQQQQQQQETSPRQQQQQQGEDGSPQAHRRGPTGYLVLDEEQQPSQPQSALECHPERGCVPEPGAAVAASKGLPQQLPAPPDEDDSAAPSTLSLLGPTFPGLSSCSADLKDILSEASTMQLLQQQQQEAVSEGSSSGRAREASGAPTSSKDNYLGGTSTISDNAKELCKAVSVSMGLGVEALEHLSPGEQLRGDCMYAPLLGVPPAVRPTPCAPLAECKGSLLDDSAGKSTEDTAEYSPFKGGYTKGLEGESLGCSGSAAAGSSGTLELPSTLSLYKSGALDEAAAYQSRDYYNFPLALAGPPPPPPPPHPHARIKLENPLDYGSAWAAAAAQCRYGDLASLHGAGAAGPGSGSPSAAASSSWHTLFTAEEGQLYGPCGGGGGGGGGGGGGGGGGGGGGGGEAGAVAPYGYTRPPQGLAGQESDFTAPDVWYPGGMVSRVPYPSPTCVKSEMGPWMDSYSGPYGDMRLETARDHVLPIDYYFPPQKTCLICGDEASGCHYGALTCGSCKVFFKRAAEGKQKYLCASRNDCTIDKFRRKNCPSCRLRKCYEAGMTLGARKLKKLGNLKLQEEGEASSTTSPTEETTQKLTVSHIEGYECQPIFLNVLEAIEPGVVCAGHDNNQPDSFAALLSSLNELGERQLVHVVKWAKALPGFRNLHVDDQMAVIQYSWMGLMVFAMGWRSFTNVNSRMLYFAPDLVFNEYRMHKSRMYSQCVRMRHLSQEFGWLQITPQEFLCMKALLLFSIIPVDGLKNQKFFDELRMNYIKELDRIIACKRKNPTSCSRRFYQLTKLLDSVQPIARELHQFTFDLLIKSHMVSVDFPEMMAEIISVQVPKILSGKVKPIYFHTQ
Chain of Cytochrome P450 2C18 (Homo sapiens) (P33260 whole entry, looked up): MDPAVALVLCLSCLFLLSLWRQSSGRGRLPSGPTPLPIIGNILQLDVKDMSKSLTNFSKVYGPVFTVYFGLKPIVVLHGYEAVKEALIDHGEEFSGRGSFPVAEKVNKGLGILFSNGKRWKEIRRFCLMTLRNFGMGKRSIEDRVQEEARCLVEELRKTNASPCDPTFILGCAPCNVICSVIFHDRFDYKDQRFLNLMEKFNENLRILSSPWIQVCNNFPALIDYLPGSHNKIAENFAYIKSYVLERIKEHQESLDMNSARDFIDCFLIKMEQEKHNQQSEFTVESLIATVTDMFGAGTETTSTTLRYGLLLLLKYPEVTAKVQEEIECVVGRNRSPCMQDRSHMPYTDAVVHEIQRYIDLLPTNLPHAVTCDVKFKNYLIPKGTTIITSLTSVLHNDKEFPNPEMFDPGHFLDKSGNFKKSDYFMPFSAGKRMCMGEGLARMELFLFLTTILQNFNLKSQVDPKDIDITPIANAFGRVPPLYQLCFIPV

With `O=C(O)C(F)(F)C(F)(F)C(F)(F)C(F)(F)C(F)(F)C(F)(F)C(F)(F)C(F)(F)C(F)(F)C(F)(F)C(F)(F)C(F)(F)C(F)(F)F`, the compound was classed as inactive in test [1] and in test [2]. Consider `O=C(O)C(F)(F)C(F)(F)C(F)(F)C(F)(F)C(F)(F)C(F)(F)C(F)(F)C(F)(F)Cl`, for which the call in test [1] was inactive. Besides, in test [2], the AC50 – broadly, the concentration at which the activity in the assay is half-maximal – was 39.3 µM (active).

With `CCCCCOC(=O)COc1cc(N2C(=O)C3=C(CCCC3)C2=O)c(F)cc1Cl`, the compound was classed as inactive in test [3].
